According to the supplement of paper PMC10681739:

Target: RUNX1 (UniProt Q01196)
Experiment: RUNX1 binding intensity (PBM fluorescence) in presence of ETS1, normalised to RUNX1-only experiment (arbitrary fluorescence units); higher = stronger binding
Conditions: RUNX1 concentration 2 nM; ETS1 concentration 25 nM
Experimental: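 Cooperative gcPBM on 36-bp genomic probes with neighbouring ETS1 and RUNX1 sites. Recombinant human RUNX1 (2 nM) was incubated alone or with ETS1 (25 nM) and detected with anti-RUNX1 antibody plus Alexa488 secondary. Values are medians over 4 replicate spots; the RUNX1+ETS1 data were normalised to the RUNX1-only data. The probes sit in constant array flanks that are not printed.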
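Further: Full-length recombinant human ETS1 or RUNX1 bound to double-stranded 36-bp genomic probes on microarrays, detected by protein-specific primary antibody and Alexa488 secondary, spot fluorescence as median of four replicate spots.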

Chain of RUNX1 (Q01196 whole entry): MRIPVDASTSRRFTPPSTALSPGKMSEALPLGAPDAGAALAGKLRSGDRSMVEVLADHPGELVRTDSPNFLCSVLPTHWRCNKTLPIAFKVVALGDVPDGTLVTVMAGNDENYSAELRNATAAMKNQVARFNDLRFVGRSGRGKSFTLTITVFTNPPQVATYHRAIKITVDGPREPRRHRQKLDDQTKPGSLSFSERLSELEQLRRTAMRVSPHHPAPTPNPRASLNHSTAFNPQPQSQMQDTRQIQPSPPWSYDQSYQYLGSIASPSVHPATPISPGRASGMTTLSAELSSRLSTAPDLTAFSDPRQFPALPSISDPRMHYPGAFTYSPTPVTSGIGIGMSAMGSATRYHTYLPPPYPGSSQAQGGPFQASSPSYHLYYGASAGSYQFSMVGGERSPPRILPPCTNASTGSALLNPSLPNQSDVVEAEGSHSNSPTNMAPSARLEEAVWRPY

Sequence | RUNX1 binding intensity
GCCCCCATGCTTCCTGTTGTGGGAGATGAAGTGTGG | 1650
GTTGCCCCACTTCCTGCCAGTGGTTTTTGGTTGGCC | 4040
GACCCGGCCCGCCCCTTCCGGCCGCAGCGCGGGGCA | 1490
ACACAAACAGGAAGTGTTTGTGGTCCCTGCCTTTAG | 1590
AAAGCAAACAGGAAGTGCTGTGGTAACAAGGCCCCA | 1820
GCACTCATTTCCTGTCCCCTGTGGTTTAAAGGTTTT | 4770
CATGGGACCCGGAAGTGTGTGGTAAAGCGCCGGGGC | 2350
ACCTTCGCCGGATGCTGTGGCTGAAACCACAGCATT | 1980
GAAGCCAGGAAATGGTGCGTGTGCGGGGCCGGGCGC | 935
GAGGAGGAAAGCGGAAGCGCTGCCCGCAGTGGTAGG | 1270
CCCCTATATCACAGGATGCCGCAAACTAGTAACAGG | 993
TAAAGAAACAGGATGACTGTGGTTTACTGCGAGCAT | 1150
GCGGCTGAGAACACAGGATGTGGCTTTTGGCAGATG | 1680
ACTATTTTTAGACTTCCCCACCCCGCAGTTTCAAGG | 1010
TGTGTAACTTCCTGGCTTTGGTGGTTTCCCCCTCCT | 2180
CTCCACCGGATGCAGCAATGAAGGCCGCAGGAATGG | 1130
CTCACTTCCCCGGCAGCTCCCTCGCCCCGACCGCAG | 2740
CTTTGTTGAAAAGGATGTGGTCATCTGATCTTGCTG | 2000
ACAGGAAATGACATCAGAATCTCCAAACCACAACCA | 2110
GAGGAAGAGTCTTCCTGTAACCACTAGAGGGCGCTG | 960

Sequence | RUNX1 binding intensity
TGGTTTCTCACTGGCGGATGTGGGTGGGTCGCCTCC | 1100
CCCAATTTCCTTTGCTCTGCTGTCTGCCAACCGCAA | 4340
TGCTCAGAAGGGCATCCGGTTGCGGAGAAGGTACAC | 1370
TAACTACTTCCTTTTACTATCTACCACAATTTAATT | 2810
GAGTCGCTTCCGCTCCCGCCCCGCTCTGTGGCGTAG | 1980
GCAGCTGCAAACAGGAAACCACAGCAGCGTAGCGGA | 1710
CTCACTCATCTGACTTCCTGCGGTTTACGACAACAG | 17400
CTTGTGAAATGTATCCTGTGGTTGCCGGCTGAAGTG | 1380
TAAAACACCAGGAAACTCTGTGGTGAGTGGGAGGTG | 903
GGCTGGCCTAGGAACTTCCGCCACAAGTCCCGCCCC | 1390
GCGCACTTCCGGGCTGGTGAACGCGGTGACGTCACC | 1720
CACCTGGCCCGGACGGCTGCGGTCTGGAGGGCTGTC | 2050
CCGCCGCGACACTTCCGGCGGCCACCACAGGGTATT | 2500
GTACTGAGTCACAGGAAACCACAAGGGAAGGGTCCC | 3070
GTTGAGTAGTGACAGGAAGTGACCGCAAGGGGGCGC | 3540
AGCTTGCTTCCTGTCCCCAAAACCCACAGCACACGG | 2590
GTTGGGGTGCGTGTAGGATGTGGTCTGGGATGATTA | 867
GACAAAACACAGAAAGGAAGTGGTCAACTATTGCAC | 1600
CCACTGCCGGAAGGGGAACTGTGGGGGTGCGCGAGT | 1040
